How the values were obtained:
Assay in all cases: DAPPL (digital affinity profiling via proximity ligation, sequencing); 10 mM Tris-HCl pH 7.5, 50 mM NaCl, 1 mM DTT, 4% glycerol, room temperature, 30 min; GST-TFs on glutathione beads, 16-mer random dsDNA library, 0.1% formaldehyde crosslink after washing; high values mean tight binding
FEV = target: T1, FEV (Homo sapiens, UniProt Q99581 1-238); conditions: protein: recombinant; tags: N-terminal GST; dsDNA, one strand shown
T1 sequence: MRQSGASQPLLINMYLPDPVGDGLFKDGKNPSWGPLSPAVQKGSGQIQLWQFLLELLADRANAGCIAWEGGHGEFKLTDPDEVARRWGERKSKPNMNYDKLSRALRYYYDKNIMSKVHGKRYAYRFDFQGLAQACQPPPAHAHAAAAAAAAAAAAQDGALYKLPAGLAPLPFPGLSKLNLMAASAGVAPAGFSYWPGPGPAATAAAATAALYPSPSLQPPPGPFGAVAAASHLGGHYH
Method in brief: (§1)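 Binding signal is each hexamer's read frequency for a factor divided by its frequency in the tag-only sample. The factors were GST-fused human transcription factors from yeast, captured on glutathione beads, DNA-barcoded and pooled with that sample. Pools were incubated with 200 nmole of a random double-stranded 16-mer DNA library in Tris/NaCl/DTT/glycerol buffer at room temperature for 30 min, then washed, crosslinked with 0.1% formaldehyde, proximity-ligated with BsaI/T4 ligase (1 h, 37 °C), PCR-amplified and sequenced on an Illumina NextSeq500.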

ETV5 = ETV5 (Homo sapiens, UniProt P41161 1-510); conditions: protein: recombinant; tags: N-terminal GST; dsDNA, one strand shown
Method in brief: as §1

HSF1 = HSF1 (Homo sapiens, UniProt Q00613 1-529); conditions: protein: recombinant; tags: N-terminal GST; chain copies: 3; dsDNA, one strand shown
Method in brief: as §1

SPIC = target: T2, SPIC (Homo sapiens, UniProt Q8N5J4 1-248); conditions: protein: recombinant; tags: N-terminal GST; dsDNA, one strand shown
T2 sequence: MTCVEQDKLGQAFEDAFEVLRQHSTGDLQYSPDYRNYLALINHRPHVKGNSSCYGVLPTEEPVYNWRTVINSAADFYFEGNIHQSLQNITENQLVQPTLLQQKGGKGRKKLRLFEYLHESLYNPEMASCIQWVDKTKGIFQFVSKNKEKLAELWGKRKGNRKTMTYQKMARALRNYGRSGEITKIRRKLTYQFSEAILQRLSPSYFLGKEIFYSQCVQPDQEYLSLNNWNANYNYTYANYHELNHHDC
Method in brief: as §1

ELF4 = ELF4 (Homo sapiens, UniProt Q99607 1-663); conditions: protein: recombinant; tags: N-terminal GST; dsDNA, one strand shown
Method in brief: as §1

ELK4 = target: T3, ELK4 (Homo sapiens, UniProt P28324-2 1-405); conditions: protein: recombinant; tags: N-terminal GST; dsDNA, one strand shown
T3 sequence: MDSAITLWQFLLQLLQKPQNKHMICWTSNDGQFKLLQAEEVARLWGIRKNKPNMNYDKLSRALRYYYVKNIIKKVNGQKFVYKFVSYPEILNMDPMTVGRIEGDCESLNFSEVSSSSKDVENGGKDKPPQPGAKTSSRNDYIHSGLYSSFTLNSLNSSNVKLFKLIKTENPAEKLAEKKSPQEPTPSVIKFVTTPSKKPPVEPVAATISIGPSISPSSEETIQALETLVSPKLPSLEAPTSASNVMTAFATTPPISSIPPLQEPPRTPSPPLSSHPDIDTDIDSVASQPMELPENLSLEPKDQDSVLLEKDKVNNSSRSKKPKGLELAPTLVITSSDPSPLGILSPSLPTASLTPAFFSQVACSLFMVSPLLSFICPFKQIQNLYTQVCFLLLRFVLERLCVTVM
Method in brief: as §1

ETV2 = target: T4, ETV2 (Homo sapiens, UniProt O00321 1-342); conditions: protein: recombinant; tags: N-terminal GST; dsDNA, one strand shown
T4 sequence: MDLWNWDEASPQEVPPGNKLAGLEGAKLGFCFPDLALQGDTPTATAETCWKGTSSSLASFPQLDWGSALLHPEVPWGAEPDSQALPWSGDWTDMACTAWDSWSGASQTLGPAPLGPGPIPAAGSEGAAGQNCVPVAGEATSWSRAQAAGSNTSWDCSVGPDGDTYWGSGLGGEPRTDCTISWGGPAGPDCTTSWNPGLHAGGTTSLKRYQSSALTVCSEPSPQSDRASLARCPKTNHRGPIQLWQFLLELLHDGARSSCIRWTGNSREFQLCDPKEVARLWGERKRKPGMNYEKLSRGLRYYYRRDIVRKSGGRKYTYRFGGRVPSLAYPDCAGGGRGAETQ
Method in brief: as §1

ELF3 = target: T5, ELF3 (Homo sapiens, UniProt P78545 1-371); conditions: protein: recombinant; tags: N-terminal GST; dsDNA, one strand shown
T5 sequence: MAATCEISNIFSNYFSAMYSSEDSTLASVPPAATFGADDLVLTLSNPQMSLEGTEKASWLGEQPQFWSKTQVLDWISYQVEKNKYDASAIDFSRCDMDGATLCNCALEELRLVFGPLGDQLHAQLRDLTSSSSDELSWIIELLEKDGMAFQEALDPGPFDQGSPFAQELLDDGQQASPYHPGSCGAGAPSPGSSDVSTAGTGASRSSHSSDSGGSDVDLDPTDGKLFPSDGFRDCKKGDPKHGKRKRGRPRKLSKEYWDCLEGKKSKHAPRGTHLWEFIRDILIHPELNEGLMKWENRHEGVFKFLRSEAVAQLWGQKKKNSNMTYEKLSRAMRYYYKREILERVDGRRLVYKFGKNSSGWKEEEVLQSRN
Method in brief: as §1

CRX = CRX (Homo sapiens, UniProt O43186 1-299); conditions: protein: recombinant; tags: N-terminal GST; dsDNA, one strand shown
Method in brief: as §1

ETV1 = ETV1 (Homo sapiens, UniProt P50549 1-477); conditions: protein: recombinant; tags: N-terminal GST; dsDNA, one strand shown
Method in brief: as §1

ERF = target: T6, ERF (Homo sapiens, UniProt P50548 1-548); conditions: protein: recombinant; tags: N-terminal GST; dsDNA, one strand shown
T6 sequence: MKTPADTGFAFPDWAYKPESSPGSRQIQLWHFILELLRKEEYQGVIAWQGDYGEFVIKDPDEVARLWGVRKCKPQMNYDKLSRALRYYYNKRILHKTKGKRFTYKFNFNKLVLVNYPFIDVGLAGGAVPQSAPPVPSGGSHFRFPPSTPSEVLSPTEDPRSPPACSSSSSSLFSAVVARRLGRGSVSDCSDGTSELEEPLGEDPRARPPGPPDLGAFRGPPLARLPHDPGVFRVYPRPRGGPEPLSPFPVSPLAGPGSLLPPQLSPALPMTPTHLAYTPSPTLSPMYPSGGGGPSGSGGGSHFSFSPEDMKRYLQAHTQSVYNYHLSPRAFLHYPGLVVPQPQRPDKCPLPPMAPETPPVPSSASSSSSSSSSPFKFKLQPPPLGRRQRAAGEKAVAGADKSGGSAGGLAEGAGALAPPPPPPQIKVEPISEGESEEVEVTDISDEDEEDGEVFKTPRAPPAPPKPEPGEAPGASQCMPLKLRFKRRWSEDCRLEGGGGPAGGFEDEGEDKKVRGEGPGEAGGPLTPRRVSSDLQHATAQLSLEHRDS
Method in brief: as §1

ETV3L = target: T7, ETV3L (Homo sapiens, UniProt Q6ZN32 1-361); conditions: protein: recombinant; tags: N-terminal GST; dsDNA, one strand shown
T7 sequence: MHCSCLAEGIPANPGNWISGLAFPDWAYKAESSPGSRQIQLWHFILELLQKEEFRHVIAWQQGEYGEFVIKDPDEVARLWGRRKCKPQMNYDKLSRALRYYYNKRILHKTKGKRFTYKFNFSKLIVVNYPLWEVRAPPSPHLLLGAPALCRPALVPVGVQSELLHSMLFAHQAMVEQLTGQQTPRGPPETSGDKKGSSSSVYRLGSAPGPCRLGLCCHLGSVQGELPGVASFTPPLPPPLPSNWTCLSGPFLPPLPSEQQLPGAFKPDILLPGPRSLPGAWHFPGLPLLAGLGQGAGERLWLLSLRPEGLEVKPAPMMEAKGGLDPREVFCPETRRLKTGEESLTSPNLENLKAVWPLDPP
Method in brief: as §1

ETS2 = target: T8, ETS2 (Homo sapiens, UniProt P15036 1-469); conditions: protein: recombinant; tags: N-terminal GST; dsDNA, one strand shown
T8 sequence: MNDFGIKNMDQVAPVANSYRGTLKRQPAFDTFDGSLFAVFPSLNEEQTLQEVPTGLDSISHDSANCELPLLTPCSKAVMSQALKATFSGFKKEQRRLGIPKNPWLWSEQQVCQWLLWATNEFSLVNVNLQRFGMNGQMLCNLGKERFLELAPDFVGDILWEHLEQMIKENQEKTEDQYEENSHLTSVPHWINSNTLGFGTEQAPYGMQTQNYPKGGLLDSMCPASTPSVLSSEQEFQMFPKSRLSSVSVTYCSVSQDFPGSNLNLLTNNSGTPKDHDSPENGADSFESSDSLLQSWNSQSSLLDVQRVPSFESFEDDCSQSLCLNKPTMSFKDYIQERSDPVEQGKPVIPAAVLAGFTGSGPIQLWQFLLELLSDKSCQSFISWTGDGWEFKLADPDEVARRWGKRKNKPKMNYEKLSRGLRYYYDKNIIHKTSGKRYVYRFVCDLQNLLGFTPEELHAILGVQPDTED
Method in brief: as §1

SPDEF = target: T9, SPDEF (Homo sapiens, UniProt O95238 1-335); conditions: protein: recombinant; tags: N-terminal GST; dsDNA, one strand shown
T9 sequence: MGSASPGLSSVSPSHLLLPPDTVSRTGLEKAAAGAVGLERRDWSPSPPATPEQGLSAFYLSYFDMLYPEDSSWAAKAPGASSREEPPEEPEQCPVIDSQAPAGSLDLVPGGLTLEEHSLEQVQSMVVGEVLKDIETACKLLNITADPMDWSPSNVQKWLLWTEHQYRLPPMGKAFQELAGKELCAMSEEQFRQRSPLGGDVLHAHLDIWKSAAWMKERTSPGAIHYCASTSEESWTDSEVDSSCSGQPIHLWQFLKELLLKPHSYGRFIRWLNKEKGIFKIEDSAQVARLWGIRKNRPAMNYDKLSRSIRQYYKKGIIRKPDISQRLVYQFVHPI
Method in brief: as §1

ETV7 = target: T10, ETV7 (Homo sapiens, UniProt Q9Y603 1-341); conditions: protein: recombinant; tags: N-terminal GST; dsDNA, one strand shown
T10 sequence: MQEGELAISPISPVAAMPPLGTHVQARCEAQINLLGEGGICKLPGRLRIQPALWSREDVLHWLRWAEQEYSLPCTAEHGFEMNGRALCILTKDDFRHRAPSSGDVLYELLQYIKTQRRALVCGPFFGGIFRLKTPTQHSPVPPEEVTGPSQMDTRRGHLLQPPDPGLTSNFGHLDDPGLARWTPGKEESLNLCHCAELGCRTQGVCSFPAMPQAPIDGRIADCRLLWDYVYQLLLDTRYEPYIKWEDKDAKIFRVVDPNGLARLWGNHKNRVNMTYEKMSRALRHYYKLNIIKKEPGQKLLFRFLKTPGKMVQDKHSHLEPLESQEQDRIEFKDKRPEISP
Method in brief: as §1

ELF5 = target: T11, ELF5 (Homo sapiens, UniProt Q9UKW6-2 1-255); conditions: protein: recombinant; tags: N-terminal GST; dsDNA, one strand shown
T11 sequence: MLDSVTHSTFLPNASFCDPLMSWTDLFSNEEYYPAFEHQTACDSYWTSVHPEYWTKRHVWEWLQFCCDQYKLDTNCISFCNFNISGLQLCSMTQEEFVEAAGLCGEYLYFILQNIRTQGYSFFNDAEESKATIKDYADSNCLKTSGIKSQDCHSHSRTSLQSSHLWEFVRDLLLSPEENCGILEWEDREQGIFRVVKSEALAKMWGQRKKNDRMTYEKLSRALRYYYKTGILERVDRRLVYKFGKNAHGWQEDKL
Method in brief: as §1

ETV3 = target: T12, ETV3 (Homo sapiens, UniProt P41162-2 1-143); conditions: protein: recombinant; tags: N-terminal GST; dsDNA, one strand shown
T12 sequence: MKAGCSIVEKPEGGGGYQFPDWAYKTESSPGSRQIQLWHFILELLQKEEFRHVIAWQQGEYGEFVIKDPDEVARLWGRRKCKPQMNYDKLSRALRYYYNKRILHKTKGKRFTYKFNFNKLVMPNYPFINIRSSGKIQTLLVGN
Method in brief: as §1

ETV6 = ETV6 (Homo sapiens, UniProt P41212 1-452); conditions: protein: recombinant; tags: N-terminal GST; dsDNA, one strand shown
Method in brief: as §1

Chain of ELF4 (Q99607 whole entry): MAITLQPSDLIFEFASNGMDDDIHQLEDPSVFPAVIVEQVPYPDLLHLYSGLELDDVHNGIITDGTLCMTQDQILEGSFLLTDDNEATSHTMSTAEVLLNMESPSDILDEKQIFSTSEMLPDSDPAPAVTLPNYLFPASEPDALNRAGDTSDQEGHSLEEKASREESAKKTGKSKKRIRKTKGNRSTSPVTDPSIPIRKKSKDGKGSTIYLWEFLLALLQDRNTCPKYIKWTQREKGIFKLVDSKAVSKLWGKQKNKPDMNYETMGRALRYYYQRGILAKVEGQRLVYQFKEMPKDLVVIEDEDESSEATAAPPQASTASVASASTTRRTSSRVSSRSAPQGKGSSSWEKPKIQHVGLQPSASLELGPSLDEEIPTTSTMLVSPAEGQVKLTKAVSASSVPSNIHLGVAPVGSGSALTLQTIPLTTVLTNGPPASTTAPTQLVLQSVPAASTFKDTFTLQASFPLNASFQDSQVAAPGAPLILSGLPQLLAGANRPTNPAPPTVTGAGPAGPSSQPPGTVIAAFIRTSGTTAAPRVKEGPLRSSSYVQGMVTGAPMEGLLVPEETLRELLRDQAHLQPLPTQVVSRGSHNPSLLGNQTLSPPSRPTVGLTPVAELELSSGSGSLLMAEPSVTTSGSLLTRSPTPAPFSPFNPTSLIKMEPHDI
Chain of HSF1 (Q00613 whole entry): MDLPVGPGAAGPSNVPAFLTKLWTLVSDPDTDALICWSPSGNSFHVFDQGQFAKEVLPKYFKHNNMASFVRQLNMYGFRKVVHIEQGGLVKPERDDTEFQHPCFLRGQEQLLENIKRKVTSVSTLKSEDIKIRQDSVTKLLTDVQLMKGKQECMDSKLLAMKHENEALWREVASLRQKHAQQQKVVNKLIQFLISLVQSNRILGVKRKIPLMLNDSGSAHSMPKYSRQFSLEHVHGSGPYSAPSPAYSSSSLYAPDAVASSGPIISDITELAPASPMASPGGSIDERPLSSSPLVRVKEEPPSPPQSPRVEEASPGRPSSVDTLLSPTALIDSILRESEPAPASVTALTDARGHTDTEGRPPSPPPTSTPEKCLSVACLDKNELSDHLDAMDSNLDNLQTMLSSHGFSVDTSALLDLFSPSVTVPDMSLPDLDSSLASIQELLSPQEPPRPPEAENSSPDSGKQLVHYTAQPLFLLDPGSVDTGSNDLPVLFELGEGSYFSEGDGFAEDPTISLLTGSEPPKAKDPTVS
Chain of CRX (O43186 whole entry): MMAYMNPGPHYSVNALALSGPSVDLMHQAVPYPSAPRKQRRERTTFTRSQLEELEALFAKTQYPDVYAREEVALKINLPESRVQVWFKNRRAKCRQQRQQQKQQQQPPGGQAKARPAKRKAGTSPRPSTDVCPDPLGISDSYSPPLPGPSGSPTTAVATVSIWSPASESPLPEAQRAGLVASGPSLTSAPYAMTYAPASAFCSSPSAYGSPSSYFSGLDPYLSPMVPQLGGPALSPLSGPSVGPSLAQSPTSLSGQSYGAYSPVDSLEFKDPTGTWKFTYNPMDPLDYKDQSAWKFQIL
Chain of ETV6 (P41212 whole entry): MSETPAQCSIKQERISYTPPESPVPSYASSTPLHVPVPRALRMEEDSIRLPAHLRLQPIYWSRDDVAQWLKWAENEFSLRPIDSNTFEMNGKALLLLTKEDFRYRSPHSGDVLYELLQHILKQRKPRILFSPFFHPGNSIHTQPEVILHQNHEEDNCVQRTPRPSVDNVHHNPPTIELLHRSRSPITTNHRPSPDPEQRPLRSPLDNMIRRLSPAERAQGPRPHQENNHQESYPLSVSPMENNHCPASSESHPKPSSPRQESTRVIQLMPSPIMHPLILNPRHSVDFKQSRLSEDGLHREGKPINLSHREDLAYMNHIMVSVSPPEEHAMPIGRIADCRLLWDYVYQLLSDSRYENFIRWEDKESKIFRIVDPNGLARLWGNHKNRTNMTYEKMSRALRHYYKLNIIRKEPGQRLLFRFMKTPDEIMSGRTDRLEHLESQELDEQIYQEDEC
Chain of ETV1 (P50549 whole entry): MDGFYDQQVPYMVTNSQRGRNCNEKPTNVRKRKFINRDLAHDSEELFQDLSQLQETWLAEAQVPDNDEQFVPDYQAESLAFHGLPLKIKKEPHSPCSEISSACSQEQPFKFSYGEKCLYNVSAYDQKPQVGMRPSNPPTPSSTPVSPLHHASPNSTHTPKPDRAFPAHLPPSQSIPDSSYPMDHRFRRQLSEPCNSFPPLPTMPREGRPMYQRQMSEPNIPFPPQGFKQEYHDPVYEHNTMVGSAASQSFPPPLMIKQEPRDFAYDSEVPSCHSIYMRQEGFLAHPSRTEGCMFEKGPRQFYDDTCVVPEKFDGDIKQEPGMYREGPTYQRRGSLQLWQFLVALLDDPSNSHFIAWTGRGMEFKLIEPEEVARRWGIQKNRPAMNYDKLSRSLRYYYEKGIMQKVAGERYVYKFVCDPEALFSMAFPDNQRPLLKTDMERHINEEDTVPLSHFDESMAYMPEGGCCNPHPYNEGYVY
Chain of ETV5 (P41161 whole entry): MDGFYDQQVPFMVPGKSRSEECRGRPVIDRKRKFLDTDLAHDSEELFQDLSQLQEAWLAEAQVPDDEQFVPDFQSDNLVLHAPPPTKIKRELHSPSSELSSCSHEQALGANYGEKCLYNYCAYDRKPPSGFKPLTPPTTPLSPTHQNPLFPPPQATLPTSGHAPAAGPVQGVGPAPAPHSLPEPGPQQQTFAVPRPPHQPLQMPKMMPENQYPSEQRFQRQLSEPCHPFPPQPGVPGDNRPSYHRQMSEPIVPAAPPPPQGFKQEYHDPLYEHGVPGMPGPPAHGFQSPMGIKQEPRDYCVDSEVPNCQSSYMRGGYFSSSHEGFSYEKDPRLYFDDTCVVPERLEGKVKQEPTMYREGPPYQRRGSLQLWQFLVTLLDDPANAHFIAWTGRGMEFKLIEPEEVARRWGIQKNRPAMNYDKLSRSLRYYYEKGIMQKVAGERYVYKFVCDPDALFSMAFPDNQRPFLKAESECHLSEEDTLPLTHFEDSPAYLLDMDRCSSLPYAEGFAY

## GCTCCT
FEV
  binding signal: 1.46 fold enrichment (6-mer frequency, TF over GST control)
ETV5
  binding signal: 1.4 fold enrichment (6-mer frequency, TF over GST control)
HSF1
  binding signal: 1.29 fold enrichment (6-mer frequency, TF over GST control)
SPIC
  binding signal: 1.44 fold enrichment (6-mer frequency, TF over GST control)
ELF4
  binding signal: 1.51 fold enrichment (6-mer frequency, TF over GST control)
ELK4
  binding signal: 1.33 fold enrichment (6-mer frequency, TF over GST control)
ETV2
  binding signal: 1.57 fold enrichment (6-mer frequency, TF over GST control)
ELF3
  binding signal: 1.57 fold enrichment (6-mer frequency, TF over GST control)
CRX
  binding signal: 1.34 fold enrichment (6-mer frequency, TF over GST control)
ETV1
  binding signal: 1.46 fold enrichment (6-mer frequency, TF over GST control)
ERF
  binding signal: 1.54 fold enrichment (6-mer frequency, TF over GST control)
ETV3L
  binding signal: 1.61 fold enrichment (6-mer frequency, TF over GST control)
ETS2
  binding signal: 1.45 fold enrichment (6-mer frequency, TF over GST control)
SPDEF
  binding signal: 1.54 fold enrichment (6-mer frequency, TF over GST control)
ETV7
  binding signal: 1.43 fold enrichment (6-mer frequency, TF over GST control)
ELF5
  binding signal: 1.44 fold enrichment (6-mer frequency, TF over GST control)
ETV3
  binding signal: 1.37 fold enrichment (6-mer frequency, TF over GST control)
ETV6
  binding signal: 1.5 fold enrichment (6-mer frequency, TF over GST control)
